Records with an inconclusive call do not appear. The source made the active and inactive calls. Rule for the calls, unless noted: active = hit-call score of the fitted dose curve at least 0.9, where 1 is the maximum; inconclusive = response in the unintended direction; inactive = score below 0.9.
How the values were obtained:
[1] = TOX21_p53_BLA_p2_viability: Viability Assessment in the Tox21 HCT-116 p53 Agonism Beta-lactamase Assay, Phase 2 (AID 2283591);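 note: compound exposure lasted 16 h at 37 °C; actives lower the ATP signal meaning cytotoxicity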
How it was run: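 Cytotoxicity readout: CellTiter-Glo ATP luminescence, 30 min at room temperature, after the beta-lactamase read. Cells were HCT116 exposed 16 h at 37C to compounds pin-transferred at 217-fold dilution from DMSO stocks.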

[2] = TOX21_p53_BLA_p3_viability: Viability Assessment in the Tox21 HCT-116 p53 Agonism Beta-lactamase Assay, Phase 3 (AID 2283593);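 note: cells exposed to compound for 16 h before reading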
How it was run: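 Cellular ATP was quantified by CellTiter-Glo luminescence, read after 30 min at room temperature. Beforehand, HCT116 cells (4000/well) received compound 5 h post-seeding, 217-fold diluted from DMSO, then incubated 16 h at 37C.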

[3] = biological target: Cellular tumor antigen p53 (Homo sapiens) (UniProt P04637); test: TOX21_p53_BLA_p3_ratio: Tox21 HCT-116 p53 Agonism Beta-lactamase Assay, Ratio, Phase 3 (AID 2283596)
How it was run: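 HCT116 p53-bla cells (4000/well) given compound in DMSO (217-fold dilution) after 5 h, incubated 16 h at 37C. CCF4-AM substrate 2 h at room temperature; 460/530 nm emission ratio, gain fitted against DMSO.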

[4] = TOX21_p53_BLA_p4_viability: Viability Assessment in the Tox21 HCT-116 p53 Agonism Beta-lactamase Assay, Phase 4 (AID 2283597);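 note: hits lower the luminescence signal meaning cytotoxicity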
How it was run: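 Cells plated, 5 h pre-incubation; DMSO compounds pinned (217-fold dilution); 16 h, 37C/5% CO2; CCF4-AM 2 h RT; CellTiter-Glo 30 min RT; luminescence read.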

[5] = biological target: Cellular tumor antigen p53 (Homo sapiens) (UniProt P04637); test: TOX21_p53_BLA_p5_ratio: Tox21 HCT-116 p53 Agonism Beta-lactamase Assay, Ratio, Phase 5 (AID 2283599)
How it was run: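 Beta-lactamase reporter ratio (blue 460 nm over green 530 nm, 405 nm excitation) after 2 h CCF4-AM loading, in HCT-116 cells exposed 16 h at 37 C to compounds pinned at 217-fold dilution. Increases relative to DMSO baseline scored.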

[6] = TOX21_p53_BLA_p5_viability: Viability Assessment in the Tox21 HCT-116 p53 Agonism Beta-lactamase Assay, Phase 5 (AID 2283600)
How it was run: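 4000 cells/well; 5 h pre-incubation; DMSO compounds pin-transferred, 217-fold dilution; 16 h, 37C/5% CO2; CCF4-AM 2 h RT; CellTiter-Glo 30 min RT; luminescence.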

[7] = biological target: Cellular tumor antigen p53 (Homo sapiens) (UniProt P04637); test: TOX21_p53_BLA_p4_ratio: Tox21 HCT-116 p53 Agonism Beta-lactamase Assay, Ratio, Phase 4 (AID 2283601)
How it was run: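 Signal is the blue/green (460nm/530nm) ratio of cleaved versus uncleaved CCF4-AM substrate, read after 2 h substrate loading. Cells were HCT116 carrying the p53-responsive beta-lactamase reporter, dosed 16 h at 37C, 5% CO2; CellTiter-Glo measured in parallel.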

[8] = biological target: Cellular tumor antigen p53 (Homo sapiens) (UniProt P04637); test: TOX21_p53_BLA_p2_ratio: Tox21 HCT-116 p53 Agonism Beta-lactamase Assay, Ratio, Phase 2 (AID 2283592)
How it was run: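 HCT116 p53-bla; 4000 cells/well; 5 h pre-incubation; cpd in DMSO, 217-fold dilution; 16 h 37C/5% CO2; CCF4-AM 2 h RT; Ex 405, Em 460/530 ratio; DMSO = baseline; positive fitting direction.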

[9] = CCTE_Harrill_HTTr_Viability_MCF7: CCTE's 6-hour Cell Viability Assessment for the High-Throughput Transcriptomics (HTTr) Platform, in MCF-7 cells cultured in DMEM + 10% fetal bovine serum, Harrill Lab (AID 2284010; active = hit-call score of the fitted dose curve at least 0.9, where 1 is the maximum; inactive = score below 0.9)
How it was run: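 Cells were dosed with chemicals in an eight-point dilution series, imaged 6 hours later for propidium iodide uptake, and the endpoint was analyzed by bidirectional fitting against DMSO as negative control.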

[10] = CCTE_Harrill_HTTr_Apoptosis_MCF7: CCTE's 6-hour Apoptosis Assessment for the High-Throughput Transcriptomics (HTTr) Platform, in MCF-7 cells cultured in DMEM + 10% fetal bovine serum, Harrill Lab (AID 2284011; active = hit-call score of the fitted dose curve at least 0.9, where 1 is the maximum; inactive = score below 0.9)
How it was run: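 MCF-7 (DMEM + 10% FBS), 384-well; 8-pt dilution series, 6 h chemical exposure; caspase-3/7 activation via CellEvent Caspase 3/7 Green, HCI; bidirectional fit vs DMSO.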

[11] = ACEA_ER_AUC_viability: ACEA Biosciences xCELLigence Real-Time Cell Analysis on Estrogen Receptor Agonism for Viability (AID 2283782);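 note: continuous compound exposure with impedance area under curve over 80 h; hit means loss of impedance signal meaning reduced cell growth or viability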
How it was run: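 T-47D; phenol red-free RPMI1640 + 10% CS-FBS; 8 conc., 1:4 serial, max 100 uM final, ≤0.5% DMSO; n = 2; continuous exposure; impedance monitored to 80 h post-dose; AUC vs DMSO.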

[12] = CCTE_Harrill_HTTr_CellCount_MCF7: CCTE's Cell Proliferation Assessment for the High-Throughput Transcriptomics (HTTr) Platform, Harrill Lab (AID 2284012);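 note: count of Hoechst-stained nuclei per well by high-content imaging in MCF-7 cells; cells exposed to compound for six hours; intended direction is loss of nuclei count meaning fewer cells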
How it was run: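 Chemicals in eight-point dilution series are added to MCF-7 cells for six hours, nuclei are stained with Hoechst and imaged, and per-well nuclei counts are fitted in both directions relative to DMSO controls.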

Measured: AC50

Sequence of Cellular tumor antigen p53 (Homo sapiens) (P04637 whole entry, looked up): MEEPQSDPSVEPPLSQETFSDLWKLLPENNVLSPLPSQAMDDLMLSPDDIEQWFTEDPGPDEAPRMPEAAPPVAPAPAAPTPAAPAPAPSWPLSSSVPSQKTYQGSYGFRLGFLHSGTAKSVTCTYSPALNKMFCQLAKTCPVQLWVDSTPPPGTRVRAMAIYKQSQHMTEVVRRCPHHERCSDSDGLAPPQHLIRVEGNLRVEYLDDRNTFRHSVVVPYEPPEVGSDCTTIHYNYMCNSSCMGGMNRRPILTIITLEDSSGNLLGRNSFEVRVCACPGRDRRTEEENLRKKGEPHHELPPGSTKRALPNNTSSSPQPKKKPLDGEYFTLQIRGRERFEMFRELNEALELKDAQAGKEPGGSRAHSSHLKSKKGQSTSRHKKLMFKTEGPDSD

CC(C)C[C@H]1C(=O)N2CCC[C@H]2[C@]2(O)O[C@](NC(=O)[C@@H]3C[C@@H]4c5cccc6[nH]cc(c56)C[C@H]4N(C)C3)(C(C)C)C(=O)N12
inactive: [1] | [2] | [3] | [4] | [5] | [6] | [7]

c1ccc(C2(N3CCCC3)CCCCC2)cc1
active: [2] 33.1 µM | [3] 43.9 µM
inactive: [1] | [4] | [5] | [6]

ClCc1ccccc1
inactive: [1] | [2] | [3] | [4] | [5] | [6]

CC(Cl)(Cl)Cl
inactive: [1] | [2]

CCC1(c2ccccc2)C(=O)NC(=O)N(C(=O)c2ccccc2)C1=O (stereo not given)
inactive: [1] | [2] | [3] | [4] | [5] | [6] | [7]

CON(C)C(=O)Nc1ccc(Br)cc1
inactive: [1] | [8] | [4] | [7]

O=[N+]([O-])CCO
inactive: [1] | [8] | [4] | [6] | [7]

COc1ccc2c(C(=O)c3ccc(Cl)cc3)c(C)n(CC(=O)O)c2c1
inactive: [1] | [8] | [4] | [5] | [6] | [7]

N#CCc1ccccc1
inactive: [1] | [2] | [3] | [4] | [5] | [6] | [7]

CCSC(=O)Cl
inactive: [1] | [8] | [4] | [5] | [6] | [7]

C=CC(C)=O
inactive: [1] | [2] | [3] | [4] | [5] | [6] | [7]

CC(=O)C(Cl)(Cl)Cl
inactive: [1] | [2] | [4] | [6] | [7]
active: [3] 0.778 µM | [5] 1.52 µM

CC(=O)C(C)(C)C
inactive: [1] | [8] | [5] | [6] | [7]

C[C@H]1CC[C@]2(NC1)O[C@H]1C[C@H]3[C@@H]4CC[C@H]5C[C@@H](O)CC[C@]5(C)[C@H]4CC[C@]3(C)[C@H]1[C@@H]2C
inactive: [1] | [2] | [3] | [4] | [5] | [6]

CNC(=O)NC(O)C(Cl)(Cl)Cl (stereo not given)
inactive: [1] | [8] | [4] | [6] | [7]

CCCCCl
inactive: [1] | [2] | [3] | [4] | [5] | [6] | [7]

O=C1NCN(c2ccccc2)C12CCN(CC1COc3ccccc3O1)CC2 (stereo not given)
inactive: [1] | [2]

OCC(Cl)CCl (stereo not given)
inactive: [1] | [2] | [3] | [4] | [5] | [6]

O=[N+]([O-])c1ccc(CBr)cc1
inactive: [1] | [2] | [4]
active: [3] 94.3 µM

CC(Cl)(Cl)[N+](=O)[O-]
inactive: [1] | [8] | [4] | [5] | [7]

C[C@@H]1[C@@H]2Cc3ccc(O)cc3[C@@]1(C)CCN2CC1CC1
inactive: [1] | [8] | [6] | [7]

OCCSSCCO
inactive: [1] | [8] | [5] | [7] | [9] | [10]

CCC(=O)OC1(c2ccccc2)CCN(C)CC1
inactive: [1] | [8] | [5] | [6]

O=S1(=O)OCCO1
inactive: [1] | [8] | [4] | [5] | [6] | [7]

[O]=[Cd]
inactive: [1] | [2] | [3] | [4] | [5] | [6] | [7]

O=C1CCCCC1Cl (stereo not given)
inactive: [1] | [2] | [3] | [4]

O=C(O)c1ccccc1C(=O)Nc1cccc2ccccc12
inactive: [1] | [8] | [4] | [5] | [6] | [10] | [12]
active: [7] 70.1 µM | [11] 85.4 µM | [9] 53.8 µM

CC[C@H](OC(C)=O)C(C[C@H](C)NC)(c1ccccc1)c1ccccc1
active: [4] 51.1 µM
inactive: [1] | [2] | [3] | [5] | [6] | [7]

c1ccc2c(c1)CCNC2
inactive: [1] | [8] | [4] | [6]

C[C@@H](Cc1ccccc1)NCCC(c1ccccc1)c1ccccc1
active: [4] 12.5 µM
inactive: [1] | [2] | [3] | [5] | [6] | [7]

CC1=C2[C@H]3OC(=O)[C@@H](C)[C@@H]3CC[C@@]2(C)C=CC1=O
inactive: [1] | [8] | [4] | [5] | [6] | [7]
